# AmpC no deterg = AmpC beta-lactamase inhibition without detergent. P00811. AmpC nitrocefin hydrolysis, absorbance 480 nm, 0.0001% Triton. Potency, µM (highest dose often 57.1 µM), for inactives: at the highest dose activity change, negative = inhibition, usual class: inhibitors. hit rate 0.52% among 330,000. AID 485341;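 also: plate controls were no compound for no effect and no enzyme for full effect; nearly all actives have a fitted effect of over 20% in size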
# Target sequence (P00811 whole entry, looked up): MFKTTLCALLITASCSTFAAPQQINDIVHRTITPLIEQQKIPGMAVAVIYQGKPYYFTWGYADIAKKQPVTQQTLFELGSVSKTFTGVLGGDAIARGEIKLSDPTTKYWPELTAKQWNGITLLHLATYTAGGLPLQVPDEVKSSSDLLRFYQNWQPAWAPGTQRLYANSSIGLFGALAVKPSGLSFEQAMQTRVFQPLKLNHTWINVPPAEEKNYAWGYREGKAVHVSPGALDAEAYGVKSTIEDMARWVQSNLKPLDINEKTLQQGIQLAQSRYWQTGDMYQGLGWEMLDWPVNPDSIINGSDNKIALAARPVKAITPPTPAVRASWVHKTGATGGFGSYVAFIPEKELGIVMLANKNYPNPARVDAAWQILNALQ
#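 20 mM phosphate pH 7.0 + 0.01% (detergent screen) or 0.0001% Triton X-100; 5.3 nM AmpC reagent; cpd preinc 15 min RT; nitrocefin (800 uM stock) to start; A480 q20 s × 4 min; Activity was normalised to no-enzyme and no-compound control wells.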
# AMA1-RON2 inh = inhibitors of Plasmodium falciparum AMA1-RON2 interaction. AlphaScreen AMA1-biotinylated RON2 peptide binding. Potency, µM (titrated, usually from 58.2 µM), for the others: top-dose activity change, negative = inhibition, actives largely listed as inhibitors. hit rate 0.2% among 360,000;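 also: 0% = vehicle wells and -100% = peptide control; nearly all actives have a fitted effect of over 45% in size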
#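 AMA1 (3D7) with his tag at 25 nM final met compounds first, then biotinylated RON2 peptide at 25 nM; detection used donor plus acceptor beads, 10 µg/mL apiece, read by AlphaScreen after 30 min at room temperature.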
# AmpC inh detg = blocks E. coli AmpC beta-lactamase in detergent assay; P00811; AmpC hydrolysis of nitrocefin, absorbance 480 nm, 0.01% Triton; Potency, µM (doses to about 114 µM), for the others: at the highest dose activity change, negative = inhibition, hits mostly inhibitors; hit rate 0.041% among 370,000;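 also: 0% = no-compound wells and -100% = no-enzyme wells; nearly all actives have a fitted effect of over 25% in size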
#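 20 mM phosphate pH 7.0 + 0.01% (detergent screen) or 0.0001% Triton X-100; 5.3 nM AmpC reagent; cpd preinc 15 min RT; nitrocefin (800 uM stock) to start; A480 q20 s × 4 min; Activity was normalised to no-enzyme and no-compound control wells.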
# RE007 growth inh = less growth of the S. pombe RE007 Vpr strain | S. pombe RE007 Vpr strain, BacTiter-Glo ATP luminescence, 24 h | Potency, µM (highest dose often 92.2 µM), for inactives: at the top dose activity change, negative = less growth, most hits filed as inhibitors | hit rate 0.21% among 360,000; active = well fitted falling curve with a large enough effect; inconclusive = small, poorly fitted or top-dose-only effect; inactive = no such curve, though single readings can be large or run the other way; also: nearly all actives have a fitted effect of over 50% in size
#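 Fission yeast strain RE007, carrying one chromosomally integrated HIV-1 vpr copy, was seeded at OD 0.01 in PMG+AL medium with 23 nL pinned compound. After 24 h at 30 °C and 99% humidity, viability was read by BacTiter-Glo luminescence.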
# Sm TGR inh = blocks Schistosoma mansoni thioredoxin glutathione reductase; Q962Y6; purified TGR, DTNB reduction, TNB absorbance 405 nm; Potency, µM (highest dose often 114 µM), without a hit: top-dose activity change, negative = inhibition, hits mostly inhibitors; hit rate 3% among 360,000; AID 485364; also: nearly all actives have a fitted effect of over 60% in size
#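 First, TGR (20 nM dispensed) and NADPH were mixed with compound. Second, a 15 min room-temperature incubation followed. Third, further NADPH and then DTNB were added to start the reaction. Finally, TNB absorbance was monitored kinetically.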
# Starred values were filed as active, the others as inactive; ? = inconclusive; . = no result given; [ ] = dose if it differs, or a comment. Compounds with a hit are over-represented: about 3.2% of the library has one in this group of screens. Unless noted, calls follow the shape of the dose curve; as a rule, active = well fitted curve in the direction sought with a large enough effect; inconclusive = small, poorly fitted or top-dose-only effect, or another doubt; inactive = no such curve, though single readings can be large; an effect the other way counts as inactive or inconclusive. Unless noted, % is scaled to controls: 0 for no effect and ±100 for the full control effect; potency is read from the fitted curve at half-maximal effect.
SMILES,AmpC no deterg,AMA1-RON2 inh,AmpC inh detg,RE007 growth inh,Sm TGR inh
COC(=O)C1=C(C(=O)OC)C(C(=O)OC)N2C=CC=CC2=C1C(=O)OC (stereo unspecified),.,-5%,.,-9%,.
Cc1ccc(C2=Nc3ccccc3N=C(C(Cl)Cl)C2)cc1,-41%,1%,?,-21%,35µM*
CCN(CC)Cc1cc(C(C)=O)ccc1OCC(C)C,6%,-8%,?,-4%,18µM*
Cc1nn2c(N3CCN(CCO)CC3)c3c(nc2c1-c1ccccc1)CCCC3,125%,-7%,1%,-21%,13%
Cc1ccccc1CN1C[C@@H]2C[C@@H](c3cnc(N4CCOCC4)s3)N3CCC[C@@]23C1=O,105%,1%,-1%,-1%,16µM*
COc1cc(/C=N/N2CCCCC2)cc(OC)c1O,0%,-4%,-3%,-10%,14µM*
c1ccc(CN(Cc2ccco2)C(c2ccncc2)c2nnnn2C2CCCC2)cc1 (stereo unspecified),-26%,-9%,-1%,-16%,22µM*
CCN(CC)C(=O)c1sc2c(c1C)c(=O)n(CCc1ccccc1)c(=O)n2Cc1ccc(C)cc1,.,.,9%,.,6%
COC(=O)C1=C(c2c(C)noc2C)C[C@@H]2CC[C@H]1N2C(=O)N1CCOCC1,-10%,8%,8%,-4%,50µM*
Cc1cccc(C)c1OCc1cc(=O)n2c3c(sc2n1)CCCC3,.,.,6%,.,3%
COc1ccc(CCN2C(=O)c3ccccc3C2c2nnnn2-c2c(C)cccc2C)cc1OC (stereo unspecified),.,-10%,.,-16%,.
CCC(=O)Nc1ccc(C=C(C(C)=O)C(C)=O)cc1,5%,-3%,2%,-1%,?
Oc1ccc(N=Nc2c(O)ccc3ccccc23)cc1,-52%,17µM*,?,?,-22%
N#CC(C#N)=Cc1ccc(-c2ccccc2F)o1,-7%,8%,-10%,16%,4µM*
COc1ccc(N2CCN(C(=O)c3ccc(C)c(NC(=O)c4nsc5ccccc45)c3)CC2)cc1,.,.,-1%,.,-1%
COc1ccc(/C=C(\C#N)c2nc(-c3cc4ccccc4oc3=O)cs2)cc1OC,.,.,0%,.,0%
CCCCCC#CCC#CCC#CCC#CCCCC(=O)O,36%,.,-8%,.,20µM*
O=[N+]([O-])c1cccc(/C=C2\CCC(/C=N/Nc3ccc4ccccc4n3)=C2N2CCOCC2)c1,-23%,-3%,-19%,-14%,-7%
Cc1cccc(-c2nc(CCNC(=O)Cc3ccccc3)cs2)c1,.,.,2%,.,9%
O=C(/C=C\c1ccco1)NC(=S)Nc1ccccc1O,-52%,74%,7%,-7%,8.9µM*
CCOC(=O)Cn1c(=O)n(C2CCCCC2)c2nc(-c3ccccc3Cl)nc(C(N)=O)c21,.,.,13%,.,-1%
COC(=O)c1cc(CSc2nnc(NC3CCCCC3)s2)oc1C,-1%,31%,10%,-17%,45µM*
CC(=O)N=c1sc2ccccc2n1C,-10%,-8%,-7%,1%,-24%
CCOC(=O)C1CCN(C(c2cccc(F)c2)c2c(O)cc(C)n(Cc3ccco3)c2=O)CC1 (stereo unspecified),.,.,22%,.,10µM*
CNS(=O)(=O)c1cn(CC(=O)N2CCN(c3ccc(C(C)=O)cc3)CC2)cc1S(=O)(=O)NC,.,.,2%,.,-2%
SMILES,AmpC no deterg,AMA1-RON2 inh,AmpC inh detg,RE007 growth inh,Sm TGR inh
COc1ccc(Cl)cc1NC(=O)c1nn(C)c2c1CS(=O)(=O)c1ccccc1-2,.,.,-6%,.,0%
Cc1ccc(C)c(N2CCN(C(=O)c3cc4c(=O)oc5ccccc5c4s3)CC2)c1,.,.,-1%,.,89µM*
CN(CC1CCOCC1)C(=O)CC1C(=O)NCCN1Cc1cccc(C(F)(F)F)c1 (stereo unspecified),155%,30%,?,-7%,45µM*
O=C(Nc1ccc(OC(F)(F)F)cc1)c1noc2c1CCCC2,.,.,21%,.,-5%
O=C(/C=C/c1ccc(Br)cc1)c1ccc(NC2=NCCCS2)cc1,14µM*,-28%,1%,-17%,-2%
Cc1ccc(C)c(NC(=O)CSc2n[nH]c(-c3ccccn3)n2)c1,-25%,-38%,-9%,2%,-1%
CC(=O)N1CCCc2cc(S(=O)(=O)N3CCC(C(=O)NCc4cccc(C)c4)CC3)ccc21,.,.,-2%,.,-2%
CCOC(=O)/C(C#N)=C/c1ccc(-c2ccccc2)o1,.,.,14%,.,-4%
Cc1ccc(CN2CCN(/N=C\c3cccc([N+](=O)[O-])c3)CC2)cc1,12%,14µM*,-3%,5%,3%
CC12CCC(C(=O)N(CSC(=S)N/N=C\c3ccccc3Cl)C1=O)C2(C)C (stereo unspecified),-33%,33%,-3%,27%,-1%
O=C(On1c(-c2ccccc2)nc2ccccc2c1=O)c1ccco1,.,-9%,-4%,?,6.3µM*
CCOC(=O)C1CCN(C(=O)CS(=O)Cc2nc(-c3ccc(C)cc3)oc2C)CC1 (stereo unspecified),84%,0%,?,0%,4µM*
COc1ccccc1Nc1nc(-c2ccc(F)cc2)c2c(n1)-c1ccccc1OC2,.,.,8%,.,6%
COc1ccc(C2=NS(=O)(=O)N(C)C(C(=O)Nc3ccc(OC(F)(F)F)cc3)=C2)cc1,.,.,24%,.,-1%
O=C(COCc1cc(-c2ccco2)on1)Nc1ccc(OC(F)(F)F)cc1,.,.,-10%,.,5%
C[C@@H]1NCCc2cc(O)c(O)cc21,-25%,?,-18%,8%,45µM*
Cc1ccc(OCCN2CCNCC2)c([N+](=O)[O-])c1,-7%,-29%,-9%,-13%,5%
COC(=O)COC(=O)c1ccc(Oc2nc(OC)nc(N(C)C)n2)cc1,31%,10%,-1%,39%[3.69 µM],2.2µM*
O=C(COc1ccccc1Cl)Nc1nc(-c2ccc(F)cc2)ns1,.,.,1%,.,-2%
CC(C)(C)NC(=O)C(c1ccc(O)cc1)N(Cc1ccco1)C(=O)Cn1nnc(-c2cccs2)n1 (stereo unspecified),-48%,-3%,-5%,-7%,18µM*
Cc1cc(C)nc(NN2C(=O)/C(=C/c3ccccc3)SC2=S)n1,-36%,37%,3%,-1%,-1%
CCn1nc(C)cc1-c1nnc(SCC(=O)Nc2ccccc2)n1CCCOC,19%,-3%,-10%,-12%,5%
CCN(C(=O)C(C)N1C(=O)/C(=C/c2ccco2)SC1=S)C1CCS(=O)(=O)C1 (stereo unspecified),40%,-23%,-3%,12%,40µM*
Cc1ccc(C(=O)Nc2nnc(CC(=O)N/N=C/c3ccc(O)c(O)c3)s2)cc1,35%,?,-2%,.,45µM*

# Compound activity: PubChem, National Center for Advancing Translational Sciences (NCATS)
